In PubChem BioAssay (NCATS):
Results filed as inconclusive are left out. Active and inactive are the calls of the source. The call rests on the fitted dose curve; in most records, active means well fitted inhibition curve with a large enough effect; inconclusive means small, poorly fitted or top-dose-only effect; inactive means flat fitted curve, though single readings scatter.

Experiment: BET inhibitor-based combinations targeting novel dependencies in MECOM-rearranged (r) AML: AML-194 cell line (AID 2202237; further: nearly all actives have a fitted effect of over 40% in size;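 on viability (% of control): plate controls were vehicle wells for no effect and wells without cells for full effect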)
Settings: AML-194 (MECOM-r AML) viability, CellTiter-Glo, 48 h; series mostly up to 46 µM; viability (% of control): at the top concentration
Description: Ecotropic viral insertion site 1 (EVI1) is located on chromosome 3q26.2 as part of the MECOM (MDS and EVI1 complex) locus. Under normal hematopoiesis, EVI1 is a regulator of hematopoietic stem cell maintenance and self-renewal and EVI1 levels decrease as the cells differentiate. In approximately 5-10% of de novo acute myeloid leukemia (AML) EVI1 is aberrantly expressed, including Chromosomal inv(3)(q21;q26.2) or t(3;3)(q21;q26.2) alterations (MECOM-r) that account for about 50% of AML with EVI1 overexpression 31. AMLs with high levels of EVI1 have a poor prognosis and an overall survival time averaging between 10-14 months. EVI1 overexpression confers resistance in leukemia cells, highlighting the need to develop new targeted therapies for EVI1 overexpressing AMLs.
Here, we performed an unbiased chemical drug screening by evaluating the single agent activity of a collection of 2,480 oncology-focused, approved and investigational drugs (NCATS Mechanism Interrogation Plates, MIPE v5.0) against a panel of seven AML cell lines. These included four MECOM-r cell-lines (AML-191, AML-194, UCSD-AML1 and HNT-34) and three non-MECOM-r AMLs (MV4-11, OCI-AML3 and SET-2). Exploiting the mechanistic redundancy built in the library, we identified target-level sensitivities in MECOM-r AML cells and relative activity as compared to other AML subtypes.
A collection of 2480 mechanistically annotated dugs (MIPE v5.0) was used to screen four 3q26.2 rearranged AML cell lines and three non-3q26.2 rearranged AML cell lines. This library purposely exploits redundancy by including multiple inhibitors of key onco-targets, while simultaneously encompassing mechanistic diversity, targeting more than 800 distinct mechanisms of action. Briefly, cells were seeded in 5 uL of growth media using a Multidrop Combi dispenser into 1536 well white polystyrene tissue culture treated plates (Corning) at a density of 500cells/well. For each cell-line, for each of the 2480 drugs in MIPE v5.0 library, an 11-point dose curve was generated via a 1536 pin-tool. Plates were incubated for 48 hr at standard incubator conditions, covered by a stainless steel gasketed lid to prevent evaporation. Cell viability was determined by luminescence based, Cell Titer Glo assay (Promega). In detail, 3 uL of Cell Titer Glo were added to each well and plates were incubated at room temperature for 15 min with a stainless-steel lid in place. Luminescence readings were taken using a Viewlux (PerkinElmer) with a 2 s exposure time per plate. Compound dose-response curves were normalized to DMSO and empty well controls on each plate. Quantitative drug activity data from dose-response curves was determined utilizing area Under the Curve (AUC) and Z-transformed AUC (Z-AUC, a mean-centering transformation applied to each individual cell-line screened).
Potency means the concentration at half of the fitted maximal effect.

SMILES	viability (% of control)	Potency
CCNC(=O)CC1N=C(c2ccc(Cl)cc2)c2cc(OC)ccc2-n2c(C)nnc21 (stereo not given)	72.4% (inactive)	–
COC[C@@H](NC(C)=O)C(=O)NCc1ccccc1	119% (inactive)	–
COC1(CS(=O)c2ccccc2)CCN(CCc2c[nH]c3ccc(F)cc23)CC1 (stereo not given)	95.3% (inactive)	–
C[C@@H]1CC[C@@]2(OC1)O[C@H]1C[C@H]3[C@@H]4CC=C5C[C@@H](O[C@@H]6O[C@H](CO)[C@@H](O[C@@H]7O[C@@H](C)[C@H](O)[C@@H](O)[C@H]7O)[C@H](O)[C@H]6O[C@@H]6O[C@@H](C)[C@H](O)[C@@H](O)[C@H]6O)CC[C@]5(C)[C@H]4CC[C@]3(C)[C@H]1[C@@H]2C	–	8330 nM (active)
C[C@H]1CCC/C=C/C2C[C@H](O)C[C@H]2[C@H](O)/C=C/C(=O)O1 (stereo not given in full)	–	372 nM (active)
CCCC[N+]1(C)[C@H]2CC(OC(=O)[C@H](CO)c3ccccc3)C[C@H]1[C@H]1O[C@H]12 (stereo not given in full)	109% (inactive)	–
COc1cccc2c1C(=O)c1c(O)c3c(c(O)c1C2=O)C[C@@](O)(C(=O)CO)CC3OC1CC(N2CCOC(OC)C2)C(O)C(C)O1 (stereo not given in full)	–	4.2 nM (active)
COC12C(COC(N)=O)C3=C(C(=O)C(C)=C(N)C3=O)N1CC1C2N1C (stereo not given)	121% (inactive)	–
CO[C@H]1CCC(O[C@H]2C[C@H]([C@]3(C)CC[C@]4(C[C@H](O)[C@@H](C)[C@@H]([C@@H](C)/C=C(\C)C(=O)[C@H](C)C[C@H](C)C(=O)O)O4)O3)O[C@]3(O[C@@H]([C@H]4O[C@@](O)(CO)[C@H](C)C[C@@H]4C)C[C@@H]3C)[C@@H]2C)O[C@@H]1C (stereo not given in full)	–	263 nM (active)
C[C@@H](C1CC[C@@]2(O)C3=CC(=O)[C@@H]4C[C@@H](O)[C@@H](O)C[C@]4(C)[C@H]3CC[C@]12C)[C@H](O)CCC(C)(C)O (stereo not given in full)	104% (inactive)	–
C[C@]12CCC(=O)C(O)=C1CC[C@@H]1[C@@H]2CC[C@]2(C)C(=O)CC[C@@H]12	107% [at 92.2 µM] (inactive)	–
O=P1(N(CCCl)CCCl)NCCCO1 (stereo not given)	111% (inactive)	–
CC(=O)N1N=C(c2ccc(N)cc2)c2cc3c(cc2C[C@H]1C)OCO3	98.7% (inactive)	–
C[C@@H]1CN(Cc2ccc(F)cc2)CCN1C(=O)COc1ccc(Cl)cc1NC(N)=O	–	18600 nM (active)
CN[C@@H]1Cc2cccc3[nH]c(=O)n(c23)C1	119% (inactive)	–
CC(C)(NC(=O)O[C@@H]1CN2CCC1CC2)c1csc(-c2ccc(F)cc2)n1	95.4% (inactive)	–
C#CCN(C)[C@H](C)Cc1ccccc1	100% (inactive)	–
NC(=O)[C@@H](CC1CC1)[C@@H](CCC(F)(F)F)C(=O)N[C@H]1N=C(c2ccccc2)c2cccc(F)c2NC1=O	102% (inactive)	–
C[C@]12CC[C@H]3[C@@H](CCC4=CC(=O)CC[C@@]43C)[C@H]1CC[C@H]2OC(=O)CCC1CCCC1	106% (inactive)	–
CC[C@@H](C(N)=O)N1CCCC1=O	103% (inactive)	–

SMILES	viability (% of control)	Potency
COC(=O)[C@]12CCC(C)(C)C[C@H]1[C@H]1C(=O)C=C3[C@@]4(C)C=C(C#N)C(=O)C(C)(C)[C@@H]4CC[C@@]3(C)[C@]1(C)CC2	–	2630 nM (active)
O=C(NCC1CCOCC1)c1cnc(Nc2ccc(Cl)cc2Cl)nc1C(F)(F)F	103% (inactive)	–
Cc1[nH]nc2ccc(-c3cncc(OC[C@@H](N)Cc4c[nH]c5ccccc45)c3)cc12	–	934 nM (active)
O=c1[nH]c2ccc(Cl)cc2c(N[C@@H]2CN3CCC2CC3)c1-c1nc2ccccc2[nH]1	–	332 nM (active)
C[C@]12Cc3cn[nH]c3C[C@@H]1CC[C@@H]1[C@@H]2CC[C@@]2(C)[C@H]1CC[C@]2(C)O	106% (inactive)	–
COC(=O)[C@@]12OC[C@]34[C@H]([C@@H](O)[C@@H]1O)[C@@]1(C)CC(=O)C(O)=C(C)[C@@H]1C[C@H]3OC(=O)[C@H](OC(=O)/C=C(\C)C(C)C)[C@@H]24	–	5.9 nM (active)
C=C[C@H]1CN2CCC1C[C@@H]2[C@@H](O)c1ccnc2ccccc12 (stereo not given in full)	110% (inactive)	–
CC(O)(CS(=O)(=O)c1ccc(F)cc1)C(=O)Nc1ccc(C#N)c(C(F)(F)F)c1 (stereo not given)	95.8% (inactive)	–
CCCCCC[C@H]1C(=O)O[C@H](C)[C@H](NC(=O)c2cccc(NC=O)c2O)C(=O)O[C@@H](C)[C@@H]1OC(=O)CC(C)C	95.9% (inactive)	–
CCN1C[C@]2(OC(=O)c3ccccc3NC(C)=O)CC[C@H](OC)[C@@]34[C@H]5CC6[C@@H](OC)C[C@](O)(C(C[C@@H]23)[C@@H]14)[C@@]5(O)[C@@H]6OC	107% (inactive)	–
O=C(O)C1=CCCN(CCOC(c2ccc(C(F)(F)F)cc2)c2ccc(C(F)(F)F)cc2)C1	92.7% (inactive)	–
CN(C)[C@@H]1C(=O)C(C(N)=O)=C(O)[C@@]2(O)C(=O)C3=C(O)c4c(O)cccc4[C@@](C)(O)[C@H]3C[C@@H]12	82.1% (inactive)	–
O=C1C=CC[C@@H]2[C@H]3CCCN4CCC[C@@H](CN12)[C@@H]34	86% (inactive)	–
CCOC(=O)Nc1ccc(NCc2ccc(F)cc2)cc1N	102% (inactive)	–
C[C@@H]1CC[C@H]2[C@@H](C)C(=O)O[C@@H]3O[C@@]4(C)CC[C@@H]1[C@]32OO4	96.3% (inactive)	–
CC1(C)CC[C@]2(NC(=O)C(C)(F)F)CC[C@]3(C)[C@H](C(=O)C=C4[C@@]5(C)C=C(C#N)C(=O)C(C)(C)[C@@H]5CC[C@]43C)[C@@H]2C1	–	1860 nM (active)
CN1C(=O)[C@@H](NC(=O)[C@H](CCC(F)(F)F)[C@H](CCC(F)(F)F)C(N)=O)N=C(c2ccccc2)c2ccccc21	118% (inactive)	–
Cn1c(/C=C/CO)c(CO)c2c1C(=O)C=C(N1CC1)C2=O	114% (inactive)	–
CSCC[C@@H](NC(=O)[C@@H](Cc1ccccc1)NC(=O)CNC(=O)CNC(=O)[C@@H](N)Cc1ccc(O)cc1)C(=O)O	120% (inactive)	–
CCOP(=O)(OCC)C(C)NC(=O)N(CCCl)N=O (stereo not given)	119% (inactive)	–
